# Reference: article PMC4336329 (PLoS ONE, 2015)
# Screen size: about 310,000 compounds; about 14,000 (4.5%) showed an effect of 50% or more. The effect is printed as a negative number. This is one part of a sample in which strong results are shown more often than they occur.
# Target: human ether-à-go-go-related gene (hERG) potassium channel (human, UniProt Q12809)
# Assay: primary screen, population patch clamp on CHO cells stably expressing hERG; higher = less effect of the substance
# 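Note: peak tail current of the secondary pulse compared with the same well before compound.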
# Chain of human ether-à-go-go-related gene (hERG) potassium channel (Q12809 whole entry, looked up): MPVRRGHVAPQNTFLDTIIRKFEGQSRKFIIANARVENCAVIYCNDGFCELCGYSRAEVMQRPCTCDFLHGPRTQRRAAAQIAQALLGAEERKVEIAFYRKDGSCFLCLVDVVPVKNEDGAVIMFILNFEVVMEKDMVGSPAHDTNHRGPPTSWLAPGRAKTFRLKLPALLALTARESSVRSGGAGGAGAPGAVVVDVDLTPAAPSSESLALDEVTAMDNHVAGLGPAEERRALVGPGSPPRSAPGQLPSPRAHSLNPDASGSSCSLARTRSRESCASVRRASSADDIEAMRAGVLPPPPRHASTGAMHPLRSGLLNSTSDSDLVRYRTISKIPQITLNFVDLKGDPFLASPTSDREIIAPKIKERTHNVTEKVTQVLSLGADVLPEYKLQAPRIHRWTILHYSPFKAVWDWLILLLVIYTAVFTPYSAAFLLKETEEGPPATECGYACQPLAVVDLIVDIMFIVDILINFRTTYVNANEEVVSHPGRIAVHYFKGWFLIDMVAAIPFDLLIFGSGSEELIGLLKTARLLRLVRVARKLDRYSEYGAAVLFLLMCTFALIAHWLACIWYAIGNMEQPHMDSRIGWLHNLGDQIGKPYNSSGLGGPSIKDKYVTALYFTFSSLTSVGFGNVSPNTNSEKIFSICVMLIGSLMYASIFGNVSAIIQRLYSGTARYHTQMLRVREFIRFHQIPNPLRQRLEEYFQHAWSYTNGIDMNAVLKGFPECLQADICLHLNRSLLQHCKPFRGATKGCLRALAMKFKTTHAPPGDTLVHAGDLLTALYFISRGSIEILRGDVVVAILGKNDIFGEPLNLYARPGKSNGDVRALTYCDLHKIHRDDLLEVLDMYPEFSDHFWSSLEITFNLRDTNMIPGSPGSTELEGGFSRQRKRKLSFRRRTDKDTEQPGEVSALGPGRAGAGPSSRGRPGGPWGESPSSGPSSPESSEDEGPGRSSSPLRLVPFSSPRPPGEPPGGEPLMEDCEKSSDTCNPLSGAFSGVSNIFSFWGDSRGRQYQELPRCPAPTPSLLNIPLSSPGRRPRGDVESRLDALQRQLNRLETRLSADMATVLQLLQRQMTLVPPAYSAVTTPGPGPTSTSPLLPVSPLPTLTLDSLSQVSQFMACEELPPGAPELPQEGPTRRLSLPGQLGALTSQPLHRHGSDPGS
row,SMILES,"hERG current change (%, negative = inhibition) at 10uM [%]"
1,Cc1ccc(C(O)(COC(=O)C(C)C)COC(=O)C(C)C)c(O)c1,3.76
2,CCN(CC)c1ccc(-n2c(C)cc(C=O)c2C)cc1,6.33
3,O=C1COc2ccc3ccccc3c2CN1,6.37
4,CCOC(=O)c1sc(=S)n(C)c1C,12
5,CCOC(=O)N1CCN(C(=O)CSCC(=O)Nc2nc(-c3ccc(-c4ccccc4)cc3)cs2)CC1,-11.9
6,c1coc(CNCCCN2CCOCC2)c1,-0.128
7,CCCC(=O)Nc1nc2nc(C)cc(=O)n2[nH]1,1.2
8,COc1cc(OC)cc(C(=O)OCC(=O)NCCCc2ccccc2)c1,12.2
9,O=C(CSc1ccc2nnc(-c3cccnc3)n2n1)N1CCOCC1,-25
10,C/C(=C\c1ccc2c(c1)OCO2)C1Nc2cccc3cccc(c23)N1,16.8
11,O=c1c2ccccc2ncn1-c1ccc(Cl)cc1[N+](=O)[O-],-4.65
12,N/C(=N\OC(=O)c1ccc(Cl)c(Cl)c1)c1ccccn1,3.76
13,COc1ccc(OCC(=O)NCCCCCCNC(=O)COc2ccc(OC)cc2)cc1,10.6
14,O=C(Nc1ccccc1)OCC1CCCN2CCCCC12 (stereo not shown),-39.4
15,COC(=O)c1ccc(C(=O)OC)c(NC(=S)N2CCN(c3ccc(F)cc3)CC2)c1,-24
16,O=C(/C=C/c1cccc([N+](=O)[O-])c1)NCc1ccco1,-33
17,C=CCNC(=O)N1CCc2[nH]c3ccc(F)cc3c2C1,6.56
18,CCOc1ccc(C(=O)NC(=S)Nc2ncccc2C)cc1[N+](=O)[O-],-67.6
19,COc1ccc(CNC(=O)COC(=O)c2n[nH]c3ccccc23)cc1,7.27
20,O=C(c1cccs1)N1CCN(c2ccc([N+](=O)[O-])cc2F)CC1,-56.8
21,CC(=NCC1CCCO1)c1c(O)n(C2CCCCC2)c(=O)[nH]c1=O (stereo not shown),-9.77
22,COc1ccc(C(=O)c2cc([N+](=O)[O-])ccc2N2CCN(C)CC2)cc1,-58.2
23,Cc1ccc(C(=O)c2cc3c(cc2N)OCCO3)cc1,-11.4

row,SMILES,"hERG current change (%, negative = inhibition) at 10uM [%]"
1,O=C(CN1N=C(c2ccccc2)CCC1=O)NCCCN1CCc2ccccc2C1,-49.6
2,O=C(CCC1CCCC1)N1CCC(N2CCN(c3ccccc3)CC2)CC1,-66.6
3,CC1(C)C=C2[C@H]3CC[C@@H]4[C@@]5(C)CCC(=O)C(C)(C)[C@@H]5CC[C@@]4(C)[C@]3(C)CC[C@@]2(C(=O)O)CC1,-1.05
4,CCOc1ccc(/C=N/NC(=O)NC23CC4CC(CC(C4)C2)C3)cc1O,-10.9
5,CCNC(=O)c1c(O)c2ccccc2[nH]c1=O,-62.5
6,CCc1ccc(CN2CCC(n3nccc3NC(=O)c3ccccc3C)CC2)cc1,-76.2
7,Cc1coc2c(C)c3oc(=O)c(CCC(=O)NCCCn4ccnc4)c(C)c3cc12,-44.4
8,CCOC(=O)C1(CC2CC2)CCN(S(=O)(=O)/C=C/c2ccccc2)CC1,-18.4
9,O=C(CCl)Oc1ccc2occ(C(=O)c3cccs3)c2c1,0.872
10,Cc1ccc(Cc2c(C)c(C#N)c3[nH]c4ccccc4n3c2=O)cc1,11.4
11,COc1ccc(-c2oc3ncn(CCN4CCOCC4)c(=N)c3c2-c2ccc(OC)cc2)cc1,-70.3
12,Cc1csc2nc(COC(=O)c3ccc(Cl)c([N+](=O)[O-])c3)cc(=O)n12,-63.1
13,CC(C)(C)c1cc(NCCCn2ccnc2)n2ncc(-c3ccc(Cl)cc3)c2n1,12.1
14,COc1ccccc1NC(=O)c1ccccc1-c1nc(-c2ccccc2OC)no1,-57.7
15,CN(C)C(=S)SCC(=O)Nc1cccc(C(F)(F)F)c1,-54.6
16,O=C(Oc1ccc(F)cc1)c1cccnc1,17.1
17,Cc1ccc(NC(=O)C(=O)NCCN2CCN(Cc3ccc([N+](=O)[O-])cc3)CC2)cc1,-72.8
18,CCCN(CC(=O)Nc1ccccc1C)C(=O)c1ccc(C(=O)c2ccccc2)cc1,-25.9
19,COc1ccc(-c2cc(C#N)nc(N3CCNCC3)n2)cc1,-79.3
20,C=CCn1cccc(C(=O)Nc2cc(OC)ccc2OC)c1=O,1.46
21,Cc1ccc(C(=O)Nc2cccc(C(F)(F)F)c2)cc1Nc1cnccn1,-38.4
22,Cn1c(N)c(S(=O)(=O)N2CCCC2)c(=O)n(C)c1=O,26.2
23,CC1(c2ccccc2)NC(=O)N(CC(=O)NC(=O)NC2CCCC2)C1=O (stereo not shown),0.115

row,SMILES,"hERG current change (%, negative = inhibition) at 10uM [%]"
1,COCCCN(C(=S)Nc1cc(C)cc(C)c1)C(C)c1ccncc1 (stereo not shown),-41
2,CCN1CCN(C(c2ccccc2)c2nnnn2Cc2ccccc2)CC1.Cl (stereo not shown),-27.4
3,Cc1ccc(-n2c(SCC(=O)NCc3cccs3)nnc2-c2ccoc2C)cc1,-74.8
4,NC(=O)c1ccc(NC(=O)CSc2nnc(-c3ccncc3)n2Cc2ccco2)cc1,2.42
5,CC(=O)c1ccc(Oc2cc(C)nc(N3CCOCC3)n2)cc1,-13.3
6,Cc1sc2ncnc(NCc3cccs3)c2c1C,-61.7
7,COc1ccccc1NC(=O)Nc1ccccc1C#N,15.6
8,CSC[C@H](NC(=O)Cc1c(C)c2cc3c(C)c(C)oc3cc2oc1=O)C(=O)N[C@@H](Cc1ccccc1)C(=O)O,1.76
9,Cc1nn(C(C)C)c(C)c1CN1CCC(C(=O)Nc2cccc(-c3cccc(F)c3)c2)CC1,-67.8
10,Cc1ccc(CNC(=O)Cn2cccc2C(=O)c2ccccc2C)cc1,-7.1
11,COc1ccc(Cl)cc1NC(=O)CCN1CCN(Cc2ccccc2)CC1,-64.6
12,O=C(NCC(c1ccco1)N1CCc2ccccc2C1)C(=O)Nc1ccccc1F (stereo not shown),8.09
13,Cc1ccc2nc3c(c(N)c2c1)CCN3c1ccccc1.O=C(O)C(=O)O,-35.4
14,COCCNC(=S)N/N=C(\C)c1ccc(C)c([N+](=O)[O-])c1,-26.6
15,COc1cccc(S(=O)(=O)NC2CCN(C#N)C2)c1 (stereo not shown),9.23
16,COc1ccc(CN(C(=O)CN2C(=O)c3ccccc3S2(=O)=O)C(C(=O)NCC2CCCO2)c2ccco2)cc1 (stereo not shown),-4.57
17,Cc1ccc(C(=O)Nc2ccc3c(c2)OCO3)cc1S(=O)(=O)N1CCCCC1,-18.8
18,CC(C)N(C(=O)CN1CCN(C(=O)C2COc3ccccc3O2)CC1)C(C)C (stereo not shown),-0.817
19,CCOC(=O)C1(CCOC)CCN(CC(C)Cc2ccc3c(c2)OCO3)CC1 (stereo not shown),-43.1
20,O=C(CCNC(=O)c1ccco1)NCCc1ccc(Cl)cc1,-1.83
21,COc1ccc(CCNC(=O)c2ccc(CN3CCC(Cc4ccccc4)CC3)cc2)cc1OC,-67.9
22,O=C(O)c1ccccc1C(=O)Nc1ccc(-n2nc(C(F)(F)F)cc2C(F)(F)F)cc1,12.8
23,CC[C@H]1C2C[C@H]3[C@@H]4N(C)c5ccccc5C45C[C@H](C2[C@H]5O)N3[C@@H]1O (stereo partly shown),-43.8

row,SMILES,"hERG current change (%, negative = inhibition) at 10uM [%]"
1,Cc1cc(C)cc(OCC(=O)N/N=C/c2ccco2)c1,37.4
2,CN1c2ccccc2C(C)(C)C12C=Cc1cc(O)ccc1O2 (stereo not shown),-5.61
3,CN1C(C(=O)N2CCc3ccccc3C2)=CC(c2ccc(F)cc2)=NS1(=O)=O,-3.37
4,COc1ccccc1CC(=O)N(Cc1ccccc1)c1ccc(C)cc1,-16
5,CC1(C)NC(=O)N(CC(=O)N2CCCC(C(F)(F)F)C2)C1=O (stereo not shown),10.4
6,Cc1cc2c(C)nc(N/N=C/c3ccc([N+](=O)[O-])cc3)nc2o1,-16.2
7,Cc1oc2cc(Br)c(O)c(Br)c2c1-c1ccccc1,-13.5
8,CC(NC(=O)CN1CCN(c2ccc(Cl)cc2)CC1)c1ccccc1 (stereo not shown),-42.7
9,CCN1C(=O)[C@H]2[C@@H](c3ccc(OC)cc3)N3C(=O)CN(CCOC)C(=O)[C@@]3(C)[C@H]2C1=O,-2.75
10,CS(=O)(=O)N1CCN(c2ccc(NC(=O)COc3ccccc3)cc2)CC1,0.0465
11,COc1ccc(CNS(=O)(=O)c2ccc(S(=O)(=O)N3CCCCC3)cc2)cc1,7.34
12,O=C(NCCCN1CCCC1=O)Nc1ccc(F)c(Cl)c1,-1.92
13,CN1[C@@H]2CC[C@H]1CC(OC1c3ccccc3CCc3ccccc31)C2.O=C(O)CC(O)(CC(=O)O)C(=O)O (stereo partly shown),-42.6
14,CC(=O)Nc1cc2nc(C)n(Cc3ccccc3[N+](=O)[O-])c2nc1C,17.4
15,CC(C)c1ccc(CCNC(=O)CCNC(=O)c2ccc(Br)cc2)cc1,5.74
16,CCn1cc(C(=O)N2CCN(c3ccccn3)CC2)c(=O)c2cc(S(=O)(=O)N(C)C3CCCCC3)ccc21,-63.1
17,CSCC[C@H](NC(=O)OCc1ccccc1)C(=O)O,-2.24
18,CC(CCN1C(Nc2ccccc2)=NC[C@@H]1Cc1ccccc1)c1ccccc1 (stereo partly shown),-74.8
19,O=C(c1cc2nc(-c3ccccc3)cc(C(F)(F)F)n2n1)N1CCOCC1,-29.3
20,COC(=O)c1ccccc1OCC(=O)N1CCN(c2ccc(F)cc2)CC1,-44.9
21,CCOc1ccccc1NC(=O)c1cc(CC(C)C)oc1C,-0.536
22,CCOC(=O)C1CCCN(c2c(C(=O)c3ccccc3)cnc3ccc(OC)cc23)C1 (stereo not shown),-37.5
